Reference: PubChem BioAssay (NCI)
The panel holds about 79,000 compounds, 15% with a hit somewhere; the sample as a whole holds those more often. Active and inactive are the calls of the source. Rule as the data show it: active = growth inhibition above about 70%; inactive = the rest.

Experiments:
[1] = NCI Yeast Anticancer Drug Screen. Data for the rad50 strain (AID 155);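 also: 0% = growth of vehicle-only cultures of the same strain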; conditions: S. cerevisiae rad50 strain growth inhibition; at 50.0 µM; hits give high values
Method in brief: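 Compounds were tested on a yeast strain with an engineered DNA damage repair alteration; the reported value is growth inhibition normalised to vehicle treatment.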

[2] = NCI Yeast Anticancer Drug Screen. Data for the mec2-1 strain (AID 157); conditions: S. cerevisiae mec2-1 strain, at 50.0 µM, hits give high values
Method in brief: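 Cells of the genetically defined mec2-1 yeast strain are incubated with test compound. Inhibition of growth is calculated against vehicle-treated controls.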

[3] = NCI Yeast Anticancer Drug Screen. Data for the sgs1 mgt1 strain (AID 161);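 also: 0% = growth of cultures given vehicle only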; conditions: S. cerevisiae sgs1 mgt1 strain, at 50.0 µM, hits give high values
Method in brief: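 Test agents were incubated with a DNA-repair-mutant yeast strain. Growth was then read and compared against vehicle-treated controls.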

[4] = NCI Yeast Anticancer Drug Screen. Data for the cln2 rad14 strain (AID 165);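 also: 0% = growth equal to vehicle treated cultures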; conditions: S. cerevisiae cln2 rad14 strain, at 50.0 µM, hits give high values
Method in brief: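 The screen exposed genetically defined yeast (cln2 rad14) to test compounds and scored growth inhibition relative to vehicle-treated controls.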

[5] = NCI Yeast Anticancer Drug Screen. Data for the bub3 strain (AID 167); conditions: S. cerevisiae bub3 mutant strain, at 50.0 µM, hits give high values
Method in brief: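 Growth of a checkpoint-deficient yeast mutant is measured after compound exposure. Values represent inhibition relative to vehicle.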

[6] = NCI Yeast Anticancer Drug Screen. Data for the mlh1 rad18 strain (AID 175); conditions: S. cerevisiae mlh1 rad18 strain growth inhibition; at 50.0 µM; hits give high values
Method in brief: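 Compound-treated yeast growth, normalised to vehicle controls. Strain bears defined DNA repair mutations.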

Measured: growth inhibition

CCOC(=O)c1c(C)c2c(n1Cc1ccccc1)CCCC2=O
inactive: [1] 15.5% | [2] 11.4% | [3] 38.5% | [4] 12.7% | [5] 23.9% | [6] 19.4%

CN1CCN(C2=NCCO2)CC1
inactive: [1] 6.4% | [2] 22.1% | [3] 32.3% | [4] 32% | [5] 12.8% | [6] 20.2%

CCCCOc1ccc(CCOC(C)=O)cc1
inactive: [1] 6.5% | [2] -14.4% | [3] 1.7% | [4] -25.3% | [5] -15% | [6] -20.8%

CC(C)C[N+](=O)[O-]
inactive: [1] -23.4% | [2] -21.1% | [3] -4.05% | [4] -12.7% | [5] -1.25% | [6] 11.3%

O=[N+]([O-])c1ccc(S(=O)(=O)c2ccc(N=Cc3ccc(C=Nc4ccc(S(=O)(=O)c5ccc([N+](=O)[O-])cc5)cc4)cc3)cc2)cc1
inactive: [1] 6.85% | [2] 3.25% | [3] 1.15% | [4] -5.45% | [5] -4.55% | [6] -5.85%

CN(C)c1ccccc1CN1CCCN(Cc2ccccc2N(C)C)C1c1ccncc1
inactive: [1] -16.3% | [2] -10.1% | [3] -12.3% | [4] -0.25% | [5] -16.2% | [6] -1.55%

CC1C(c2ccccc2)=CCON1c1ccccc1 (stereo not given)
inactive: [1] -2.9% | [2] -16.6% | [3] -24.4% | [4] 13.4% | [5] -3.75% | [6] -28.1%

CC(=O)/C=C(\c1ccccc1)c1c(O)c2ccccc2oc1=O
inactive: [1] -2% | [2] 9.15% | [3] 4.45% | [4] 7.2% | [5] 3.85% | [6] 6.15%

COC(=O)N/N=C/c1oc(-c2ccccc2)c(-c2ccccc2)c1[N+](=O)[O-]
inactive: [1] -2.15% | [2] -12.6% | [3] 16.5% | [4] 20.8% | [5] -10.1% | [6] -8.2%

COc1ccc(/C=N/NS(=O)(=O)c2ccc(/C=C3\NC(=O)N(C)C3=O)cc2)cc1
inactive: [1] -10.5% | [2] 22.1% | [3] -21.9% | [4] 6.5% | [5] -23.7% | [6] 27.1%

O=C(O)/C=C/C(=O)Nc1ccc(C(=O)O)cc1
inactive: [1] 22.9% | [2] -27.3% | [3] 10.2% | [4] 7.6% | [5] -20.9% | [6] -3.7%

CCCCCCCCCCCc1cc(=O)c2c(O)cccc2o1
inactive: [1] -5% | [2] -28.6% | [3] 9.55% | [4] -3.9% | [5] 4% | [6] -14.4%

COc1cc(/C=C2\CCC(CN(C)C)C2=O)ccc1OC(=O)c1ccccc1 (stereo not given)
active: [1] 86.6% | [2] 91.1% | [3] 86% | [4] 89.1% | [5] 85.2% | [6] 89.7%

CC(=O)Nc1ccc(S(=O)(=O)NCCC(=O)O)cc1
inactive: [1] -9.7% | [2] -16.6% | [3] 2.45% | [4] 4.3% | [5] 4.45% | [6] 21.8%

O=c1oc2ccccc2c(O)c1C(c1ccc2c(c1)OCO2)N1CCCC1 (stereo not given)
inactive: [1] 7.4% | [2] 36.7% | [3] 19.9% | [4] 15.3% | [5] 8.35% | [6] 22.9%

Fc1ccc(N=C2c3ccccc3-c3ccccc32)cc1
inactive: [1] 6.35% | [2] -1.9% | [3] -0.25% | [4] 5.3% | [5] 1.65% | [6] 1.15%

COc1ccc(OC)c(CNc2ccc(C(=O)O)cc2)c1
inactive: [1] 11.4% | [2] -1.25% | [3] 15% | [4] -1.9% | [5] 6.75% | [6] 29.6%

CCCCOc1cc(C(=O)O)ccc1[N+](=O)[O-]
inactive: [1] -10.7% | [2] -19.4% | [3] -10.3% | [4] -5.75% | [5] -19.2% | [6] -3.1%

Cc1ccc(S(=O)(=O)OCCN(CCOS(=O)(=O)c2ccc(C)cc2)c2cccc(Cl)c2)cc1
inactive: [1] 14.1% | [2] 2.35% | [3] 4.65% | [4] 19% | [5] -4.45% | [6] 29.9%

O=[N+]([O-])c1ccc(C[N+]2(CCC[N+]3(Cc4ccc([N+](=O)[O-])cc4)CCCC3)CCCC2)cc1
inactive: [1] -1.6% | [2] -18.2% | [3] -2.1% | [4] 10.7% | [5] 8.75% | [6] 2.3%
